# According to PubChem BioAssay (NCATS):
# Inconclusive results are not listed. Entries that show only a call come without a potency. Calls of active or inactive are those of the source. Calls follow the shape of the dose curve; as a rule, active = well fitted curve in the direction sought with a large enough effect; inconclusive = small, poorly fitted or top-dose-only effect, or another doubt; inactive = no such curve, though single readings can be large; an effect the other way counts as inactive or inconclusive. *1 amine or outer side, *2 acyl side, *3 side chain or, on linkers, in order; H or OH if unused. Where a SMILES comes first, the peptide text is derived from it. Bridges are numbered along the chain shown (N, C = ends). [ ]: non-standard residue; d: D form. The star is where a group is joined. ξ: configuration not given here. ξhTyr(3S-OH,4S-OH,3'-OSO3H) = NC(C(=O)O)[C@H](O)[C@@H](O)c1ccc(O)c(OS(=O)(=O)O)c1; Orn(4R-OH,5R-OH) = O=C([C@H](C[C@@H](O)[C@@H](O)N[*:3])N[*:1])[*:2]; X2 = CCCCCOc1ccc(-c2cc(-c3ccc(C(=O)*)cc3)no2)cc1; X3 = C[C@H]1CN([*:1])C(C(=O)[*:2])[C@H]1O; ξGln(3R-OH) = NC(=O)C[C@@H](O)C(N)C(=O)O; ξPro(4R-OH) = O=C(O)C1C[C@@H](O)CN1; ξThr(3R) = C[C@@H](O)C(N)C(=O)O
# Experiments:
# [1] = P-glycoprotein substrates identified in KB-3-1 adenocarcinoma cell line, qHTS therapeutic library screen (AID 1346986); details: KB-3-1 parental cells viability, CellTiter-Glo, 72 h; series mostly up to 44.5 µM; also: nearly all actives have a fitted effect of over 60% in size
# Procedure, shortened: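 Using luminescence to quantify ATP, parental and P-gp-overexpressing KB cells were compared after 72 h compound titration. KB-8-5-11 was also run with the P-gp inhibitor tariquidar.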
# [2] = P-glycoprotein substrates identified in KB-8-5-11 adenocarcinoma cell line, qHTS therapeutic library screen (AID 1346987); details: KB-8-5-11 (P-gp overexpressing) viability, CellTiter-Glo, 72 h; series mostly up to 44.5 µM; also: nearly all actives have a fitted effect of over 65% in size
# Procedure, shortened: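 In this qHTS, P-gp-rich KB-8-5-11 cells received library compounds across a concentration range. Viability was quantified by luminescence after 72 h at 37 degree C.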
# [3] = test system: Zika virus NS2B-NS3 protease (linked construct); assay: Confirmatory screen NINDS AMC qHTS for Zika virus inhibitors (AID 1347152); details: Purified linked NS2B-NS3, AMC substrate fluorescence; series mostly up to 56.6 µM; also: potency is read from the fitted curve at half-maximal effect; nearly all actives have a fitted effect of over 70% in size
# Procedure, shortened: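 In this dose-response qHTS, AMC release from 10 microM Bz-Nle-KRR-AMC by 1 nM linked protease is measured over 15 minutes (about 20% conversion) at pH 8.0. Percent inhibition is fitted to a 4-parameter Hill curve.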
# [4] = test system: Zika virus NS2B-NS3 protease (unlinked complex); assay: Confirmatory screen GU AMC qHTS for Zika virus inhibitors (AID 1347153); details: Recombinant NS2B-NS3 protease, AMC substrate fluorescence; series mostly up to 111 µM;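 also: enzyme at 25 nM with substrate at 10 µM below its Km of 18.3 µM; potency is read from the fitted curve at half-maximal effect; nearly all actives have a fitted effect of over 70% in size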
# Procedure, shortened: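 Compounds were preincubated 15 min at room temperature with 25 nM noncovalent NS2B-NS3 protease at pH 8.0; AMC substrate added at 10 microM and 15-min fluorescence gain (340/450 nm) converted to percent inhibition, fitted 4-parameter.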
# [5] = Confirmatory screen GU Rhodamine qHTS for Zika virus inhibitors qHTS (AID 1347157); details: purified enzyme assay, Rhodamine110 substrate fluorescence, 15 min; series mostly up to 114 µM; also: potency is read from the fitted curve at half-maximal effect; nearly all actives have a fitted effect of over 70% in size
# Procedure, shortened: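 Enzyme 25 nM in Tris-HCl pH 8.0 + 0.01% Tween 20; compounds up to 114 microM, 15 min RT dark; + Rhod110 substrate 1.5 microM; read t0 and 15 min; delta fluorescence → % inhibition → 4-parameter Hill fit.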
# [6] = test system: Zika virus NS2B-NS3 protease (unlinked complex); assay: Primary screen GU Rhodamine qHTS for Zika virus inhibitors: Unlinked NS2B-NS3 protease assay (AID 1347159); details: Recombinant ZIKV NS2B-NS3 protease, Rhodamine110 substrate fluorescence; series mostly up to 107 µM; also: potency is read from the fitted curve at half-maximal effect; nearly all actives have a fitted effect of over 60% in size
# Procedure, shortened: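 Percent inhibition came from the 15-min rise in Rhodamine110 fluorescence (1.5 microM substrate, ~15% conversion), normalized to no-inhibitor and no-enzyme wells and Hill-fitted. Unlinked protease, 25 nM, pH 8.0 Tris buffer; compounds up to 114 microM, 15-min preincubation.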
# [7] = test system: Zika virus NS2B-NS3 protease (linked construct); assay: Primary screen NINDS Rhodamine qHTS for Zika virus inhibitors (AID 1347160); details: purified NS2B-NS3 protease, Rhodamine110 substrate fluorescence; series mostly up to 33.1 µM; also: potency is read from the fitted curve at half-maximal effect; nearly all actives have a fitted effect of over 55% in size
# Procedure, shortened: (§1)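 Rhodamine110-peptide cleavage (1.5 µM substrate) by 25 nM linked NS2B-NS3 enzyme at pH 8.0 (Tris, Tween 20), after 15 min RT preincubation with compounds; 15-min fluorescence change normalized to controls and Hill-fitted.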
# [8] = Confirmatory screen NINDS Rhodamine qHTS for Zika virus inhibitors (AID 1347161); details: purified enzyme assay, Rhodamine110 substrate fluorescence, 15 min; series mostly up to 114 µM; also: potency is read from the fitted curve at half-maximal effect; nearly all actives have a fitted effect of over 60% in size
# Procedure, shortened: as §1
# [9] = Vero cells viability qHTS for Zika virus inhibitors (AID 1347167); details: cytotoxicity counter-screen (Zika); series mostly up to 45.9 µM
# Procedure, shortened: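 To flag cytotoxic protease inhibitors, viability is measured by ATP-dependent luminescence (CellTiter Glo) after cells attached overnight receive compound for 24 to 48 hours in DMEM with 4% FBS.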
# [10] = test system: Zika virus NS2B-NS3 protease (linked construct); assay: 384 well plate NINDS Rhodamine confirmatory qHTS for Zika virus inhibitors (AID 1347164); details: rhodamine-110 peptide substrate fluorescence; series mostly up to 100 µM; also: top concentration of the series differs between compounds; nearly all actives have a fitted effect of over 65% in size
# Procedure, shortened: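 Compounds are incubated about 15 minutes with linked protease (5, 30 or 60 nM final). Rhodamine 110-tagged Ac-LKRR substrate (10 microM final) is added and fluorescence measured after 25 minutes.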
# [11] = ZIKV-mCherry secondary qHTS for Zika virus inhibitors (AID 1347158); details: Vero cells, ZIKV-mCherry infection imaging, 48-72 h; series mostly up to 49.2 µM; also: top concentration of the series differs between compounds
# Procedure, shortened: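 Read-out is percent infection: mCherry-positive Vero cells (nuclear-proximal intensity >450 RFU, 3 SD above negative controls) counted by high-content imaging of Hoechst-stained, PFA-fixed wells after 48-72 h with ZIKV-mCherry at MOI 1 and compound.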
# [12] = test system: Zika virus NS2B-NS3 protease (linked); assay: 384 well plate NINDS AMC confirmatory qHTS for Zika virus inhibitors (AID 1347163); details: Recombinant NS2B-NS3 protease, Ac-VKTGKR-AMC fluorescence; series mostly up to 100 µM; also: potency is read from the fitted curve at half-maximal effect; nearly all actives have a fitted effect of over 50% in size
# Procedure, shortened: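 Enzyme (5, 30 or 60 nM final) first met test compounds for ~15 min. The AMC-tagged peptide Ac-VKTGKR-AMC followed at 30 microM. Fluorescence was then recorded at 25 min and scaled against no-enzyme and no-inhibitor wells.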
structure (smiles),measurement,setting,value
COC(=O)C1(C)CCCC2(C)c3ccc(C(C)C)cc3C(O)C(O)C12 (centres undefined),Potency,[1],inactive
same,Potency,[2],inactive
"CCCCCOc1ccc(-c2cc(-c3ccc(C(=O)N[C@H]4C[C@@H](O)[C@@H](O)NC(=O)C5[C@@H](O)[C@@H](C)CN5C(=O)C([C@H](O)CC(N)=O)NC(=O)C([C@H](O)[C@@H](O)c5ccc(O)c(OS(=O)(=O)O)c5)NC(=O)C5C[C@@H](O)CN5C(=O)C([C@@H](C)O)NC4=O)cc3)no2)cc1 (stereo partly drawn) (X2-[Orn(4R-OH,5R-OH)][ξThr(3R)][ξPro(4R-OH)][ξhTyr(3S-OH,4S-OH,3'-OSO3H)][ξGln(3R-OH)][X3]; lactam 1-C)",Potency,[1],inactive
same,Potency,[2],inactive
same,Potency,[3],21.5 µM (active)
same,Potency,[4],21.5 µM (active)
same,Potency,[5],4.82 µM (active)
same,Potency,[6],2.24 µM (active)
same,Potency,[7],4.47 µM (active)
same,Potency,[8],4.29 µM (active)
same,outcome,[9],inactive
CC1CCC2C(C)(C)[C@H](O)CC[C@]2(C)C12Cc1c(O)cc3c(c1O2)CN(C(CCC(=O)O)C(=O)O)C3=O (some centres undefined),Potency,[1],inactive
same,Potency,[2],inactive
O=C1OC(c2ccc(O)cc2)C(O)=C1Cc1ccccc1 (centres undefined),Potency,[1],inactive
same,Potency,[2],inactive
C=C(CC/C=C(\C)C(=O)O)C1(O)CC=C(C)CC1 (centres undefined),Potency,[1],inactive
same,Potency,[2],inactive
COC(=O)C1=COC(OC2OC(CO)C(O)C(O)C2O)C2C(COC(=O)/C=C/c3ccc(O)c(O)c3)C(O)C(O)C12 (centres undefined),Potency,[1],inactive
same,Potency,[2],inactive
C=C1CC[C@H]2[C@@](C)(CCC(OC3OC(CO)C(O)C(O)C3O)[C@@]2(C)CO)C1C(=O)CC1=CCOC1=O (some centres undefined),Potency,[1],inactive
same,Potency,[2],inactive
C[C@@H]1O[C@@H](O[C@H]2[C@H](O[C@H]3[C@H](O[C@H]4CC[C@@]5(C)C(CC[C@]6(C)C5CC=C5[C@@H]7CC(C)(C)C[C@@H](O)[C@]7(C)CC[C@]56C)C4(C)C)O[C@H](C(=O)O)[C@@H](O)[C@@H]3O)O[C@H](C(=O)O)[C@H](O)[C@@H]2O)[C@H](O)[C@H](O)[C@H]1O (some centres undefined),outcome,[1],inactive [at 9.29 µM]
same,outcome,[2],inactive [at 9.29 µM]
C/C(=C\CCC(C)CCO)C(=O)OC[C@H]1O[C@@H](O[C@@H]2OC=C(C(=O)O)[C@H]3CC[C@](C)(O)[C@@H]23)C(O)[C@@H](O)C1O (some centres undefined),Potency,[1],inactive
same,Potency,[2],inactive
same,Potency,[3],13.6 µM (active)
same,Potency,[5],4.29 µM (active)
same,Potency,[6],7.94 µM (active)
same,Potency,[7],5.62 µM (active)
same,Potency,[8],2.15 µM (active)
same,outcome,[9],inactive
O=C(/C=C/c1ccc(O)c(O)c1)O[C@H]1[C@@H]2C=CO[C@@H](O[C@@H]3O[C@H](CO)[C@@H](O)[C@H](O)[C@H]3O)[C@@H]2[C@@]2(CO)O[C@@H]12,Potency,[1],inactive
same,Potency,[2],inactive
C[C@@H]1O[C@@H](O[C@H]2[C@H](O[C@H]3[C@H](O[C@H]4CC[C@@]5(C)C(CC[C@]6(C)C5CC=C5[C@@H]7CC(C)(C)CC(=O)[C@]7(C)CC[C@]56C)[C@@]4(C)CO)O[C@H](C(=O)O)[C@@H](O)[C@@H]3O)O[C@H](CO)[C@H](O)[C@@H]2O)[C@H](O)[C@H](O)[C@H]1O (some centres undefined),outcome,[1],inactive [at 9.29 µM]
same,outcome,[2],inactive [at 9.29 µM]
C[C@@H](CC[C@@H]1[C@@]2(C)CCCC(C)(C)C2CC[C@@]1(C)O)CC(=O)O (some centres undefined),Potency,[1],inactive
same,Potency,[2],inactive
CC1(C)CC=C(c2cnc3ccccc3c2)c2cc(C(=O)Nc3ccc(C(=O)O)cc3)ccc21,Potency,[1],inactive
same,Potency,[2],inactive
same,Potency,[3],17.5 µM (active)
same,Potency,[4],15.6 µM (active)
same,Potency,[5],2.78 µM (active)
same,Potency,[6],1.78 µM (active)
same,Potency,[7],3.16 µM (active)
same,Potency,[8],1.97 µM (active)
same,Potency,[10],inactive
same,outcome,[9],inactive
CC(=O)OC/C(=C/C(=O)O)CC[C@@H]1C(CO)=CC[C@@H]2C(C)(C)CCC[C@@]12C,Potency,[1],inactive
same,Potency,[2],inactive
C=C1[C@H]2CCC3[C@]4(C)CCC[C@@](C)(C(=O)O)C4CC[C@]3(C2)[C@H]1OC(C)=O (some centres undefined),Potency,[1],inactive
same,Potency,[2],inactive
COC(=O)c1[nH]c(=O)c2ccccc2c1-c1ccc[nH]1,Potency,[1],inactive
same,Potency,[2],inactive
COc1c2cc(c(O[C@@H]3O[C@H](CO)[C@@H](O)[C@H](O)[C@H]3O)c1OC)CCCCC(O)CCc1ccc(O)c-2c1 (some centres undefined),Potency,[1],inactive
same,Potency,[2],inactive
CC1CC(=O)C2=C(O1)OC1(C)CCC3C(C)(C)C4OC4C(=O)C3(C)C1C2 (centres undefined),Potency,[1],inactive
same,Potency,[2],inactive
C[C@]1(C2CCCC2)Cc2cc(OCC(=O)O)c(Cl)c(Cl)c2C1=O,Potency,[1],inactive
same,Potency,[2],inactive
COc1cccc(OC)c1-c1cc(C(=O)N[C@@H](CC(C)C)C(=O)O)nn1-c1ccnc2cc(Cl)ccc12,Potency,[1],inactive
same,Potency,[2],inactive
same,Potency,[5],17.5 µM (active)
same,Potency,[11],inactive
same,Potency,[6],22.4 µM (active)
same,Potency,[7],10 µM (active)
same,Potency,[8],12.4 µM (active)
same,Potency,[12],31.6 µM (active)
same,Potency,[10],inactive
same,outcome,[9],inactive
